Hits are enriched below; roughly 2.2% of the tested compounds scored in any of these assays.
Platelet DG rel: modulates dense granule release in human platelets; human platelet-rich plasma, SFLLRN dense granule ATP release, luminescence; inhibition, %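 (compounds screened at 7.5 µM in platelet-rich plasma)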; 300,000 compounds, 0.22% hits; AID 1663;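 active = mean replicate score, as percent of positive control, at or above 50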
HIF act: HIF pathway transcriptional activation; U2OS HRE-luciferase reporter, luminescence; normalized: DMSO 0%, desferrioxamine 100%; activation, % at 7.5 µM (by protocol); 300,000 compounds, 0.32% hits;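 active = mean activation of at least 10% of the iron chelator positive control signal, with at least half of replicates also reaching 10%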
AI-2 QS mod: Vibrio harveyi AI-2 quorum sensing modulation. Vibrio harveyi JMH597 AI-2 luminescence/OD600 ratio, 9 h; active compounds read low; strain lacks LuxN and CqsS sensors; 0 = neutral-control median. activity change, % at 7.5 µM. 300,000 compounds, 0.4% hits. AID 2094; in the data active = activity change below about -75%, passing the limit was not always enough;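 note: luminescence divided by OD600 gain over 9 h not by final OD600 alone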
CHT block: human CHT choline transport inhibition; Q9GZV3; 310,000 compounds, 0.86% hits; AID 488975; CHT-expressing cells, membrane potential dye, choline response; active compounds read low; B-score at 10 µM;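 active = B-score over 3 SD under the library average, and starting fluorescence ratio not unusually high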;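 note: choline stimulus applied at its EC90 after an EC20 pre-addition; B-score computed on integrated fluorescence ratio after choline addition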
CHT allo act: human CHT allosteric activation; AID 488977; B-score at 10 µM; CHT-expressing cells, membrane potential dye, choline EC20; active compounds read high; LV-AA mutant CHT in HEK293 cells; 310,000 compounds, 0.49% hits; Q9GZV3;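 active = initial fluorescence not abnormally high and integrated response B-score, plate-corrected, over 3 SD above library mean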
VLA-4 inh: inhibition in a human VLA-4 binding assay; VLA-4 expressing cells, ligand binding flow cytometry; inhibition, % (about 7 µM as worked out from the volumes in the protocol); 330,000 compounds, 0.2% hits; AID 2557; in the data active = inhibition above about 50%
CHT block conf: human CHT inhibition, confirmatory screen | shares compounds with CHT block | CHT-expressing cells, choline membrane potential dye; LV-to-AA substituted CHT, HEK293 cells | CHT activity remaining % of control (active compounds read low), % at 10 µM | 2,400 compounds, 70% hits | AID 493221;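 active = choline transporter activity left, mean of duplicates at 10 µM, below buffer-only control mean minus 3 SD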;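 note: depolarization triggered by choline at its EC90 following an EC20 pre-addition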
HEK293 MPD ctr: counter-screen for CHT inhibitors: effect in parental HEK293 cells; shares compounds with CHT block; 2,400 compounds, 4% hits; membrane potential dye, choline response; active = decrease or increase beyond buffer ±3SD; membrane potential ratio readout (active if shifted either direction beyond buffer ±3SD; no single direction) at 10 µM;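 note: parental cells lack the transporter so any hit is non-specific; ratio is peak minus trough fluorescence over baseline after EC90 choline challenge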
Numbers stand for hits; . = inactive; / = no result shown.

SMILES | Platelet DG rel | HIF act | AI-2 QS mod | CHT block | CHT allo act | VLA-4 inh | CHT block conf | HEK293 MPD ctr
CC(C)(C)c1cc(C(=O)N/N=C/c2ccc(F)cc2)n(-c2ccccc2)n1 | . | / | . | -5.13 | . | . | 68.4% | .
Cc1ccc(S(=O)(=O)N2C(=O)CCC2C(N)=O)cc1 (stereo not drawn) | . | . | . | . | . | . | / | /
CC(C)(C)NCc1cccn1-c1sc2c(c1C#N)CCCC2 | . | . | . | -6.32 | . | . | 20.3% | -16.6
COc1cc(NC(=O)CSc2ncnc3sc4c(c23)CCC(C)C4)c(C(=O)O)cc1OC (stereo not drawn) | . | . | . | -6.3 | . | . | 70% | .
O=C(CCc1ccc(S(=O)(=O)N2CCOCC2)cc1)N1CCc2ccccc2C1 | . | . | . | -5.8 | . | . | 66% | .
O=c1cc(O)c2ccc(O)cc2o1 | . | . | . | . | . | . | / | /
CC(=O)Nc1ccc(S(=O)(=O)NNc2ccc([N+](=O)[O-])cc2)cc1 | . | . | . | . | . | . | / | /
NCCCn1c(C(=O)c2cc(Cl)c(N)c(Cl)c2)c2ccc(C(F)(F)F)cc2[n+]1[O-] | . | . | . | -8.2 | . | . | 14% | .
Cc1ccc(-n2c(C)cc(C(=O)COC(=O)C3=NNC(=O)CC3)c2C)cc1 | . | . | . | -6.49 | . | . | 17.6% | -11.7
CC(C)Sc1nc2c(c(=O)[nH]1)C(c1cccs1)C1=C(CC(C)(C)CC1=O)N2 (stereo not drawn) | . | . | . | -5.78 | . | . | . | .
CN(Cc1nc(-c2cccnc2)no1)S(=O)(=O)c1ccc(Br)cc1 | . | . | . | -5.66 | . | . | 61.9% | .
Cc1cccc(C)c1-n1nnnc1C(C)(C)N1CCN(N=O)CC1 | . | . | . | -7.2 | . | . | . | .
CN(C)CCNC(=O)c1ccccc1 | . | . | . | . | . | . | / | /
CC(=O)c1ccc(S(=O)(=O)Nc2ccc(C(=O)N(C)CC(=O)Nc3cccc(C)c3C)cc2)cc1 | / | / | / | / | / | . | / | /
O=c1[nH]ncc(N2CCCC2)c1Cl | . | . | . | -10 | . | . | 42% | .
O=[N+]([O-])c1ccc(CSc2nnc3ccccn23)cc1 | . | . | . | -13.3 | . | . | 8.8% | .
CC1(C)C(C=C(Cl)Cl)C1C(=O)Nc1ccc(S(=O)(=O)Nc2ncccn2)cc1 (stereo not drawn) | . | . | . | -5.1 | . | . | 33% | .
O=C(Nc1cccnc1)c1ccc(COc2ccccc2Br)o1 | . | . | . | -5.7 | . | . | 55% | .
Cc1ccc(CNC(=O)CO/N=C/c2ccc3c(c2)OCO3)cc1 | . | . | . | . | . | . | / | /
COc1cc(C)c(NC(=O)Cc2ccsc2)cc1OC | . | . | . | . | . | . | / | /
O=C(Nc1ccc(Nc2ccccc2)cc1)c1ccc(Cl)cc1 | . | . | . | . | . | . | / | /
Cc1nn(CC2CC2)c(=O)n1-c1cccc(Cl)c1 | . | . | . | -5.78 | . | . | . | .
CCCCc1cc(-c2n[nH]c(=S)o2)c2ccccc2n1 | . | . | . | -8.36 | . | . | 66.9% | .
CC(=O)c1cc2c(cc1NC(=O)CCNC(=O)c1ccccc1Cl)OCO2 | . | . | . | -5.6 | . | . | 50% | .
O=C(CN1C(=O)C2CCCCC2C1=O)OCC(=O)c1ccc(Cl)s1 (stereo not drawn) | . | . | . | . | . | . | / | /
SMILES | Platelet DG rel | HIF act | AI-2 QS mod | CHT block | CHT allo act | VLA-4 inh | CHT block conf | HEK293 MPD ctr
CCOC(=O)C1=C(COC(=O)c2ccc(OC(C)C)cc2)NC(=O)NC1C (stereo not drawn) | . | . | . | -9.69 | . | . | 2.8% | .
COc1ccc(C2=Nn3c(nnc3-c3ccccc3OC)SC2)cc1OC | . | . | . | -6.86 | . | . | 47.7% | .
CN(Cc1ccccc1Br)C(=O)CN1C(=O)NC2(CCCCCC2)C1=O | / | / | / | / | / | . | / | /
CCCS(=O)(=O)c1ccc(COC(=O)c2ccc(NC(C)=O)cc2)cc1 | . | . | . | . | . | . | / | /
COc1ccccc1N(CC(=O)Nc1cccnc1)S(=O)(=O)c1ccccc1 | . | . | . | . | . | . | / | /
O=C(OCC(=O)N1CCCc2ccccc21)c1cnc(Cl)c(Cl)c1 | . | . | . | -5.7 | . | . | . | .
Cc1cc(C(=O)COC(=O)C2=NNC(=O)CC2)c(C)n1-c1ccccc1 | . | . | . | . | . | . | / | /
O=C(NCCN1CCOCC1)c1cc([N+](=O)[O-])cc([N+](=O)[O-])c1 | . | . | . | . | . | . | / | /
O=C(Nc1cccc(CNCCc2c[nH]c3ccccc23)c1)c1ccccc1Cl | . | . | . | -6.3 | . | . | 31% | .
CCOC(=O)c1ccc(NC(=O)c2ccc(C)c(S(=O)(=O)N3CCOCC3)c2)cc1 | . | . | . | -5.5 | . | . | 68.3% | .
CN1CCN(c2ccc(Cl)cc2NC(=O)c2ccc(=O)n(C)n2)CC1 | . | . | . | -5.6 | . | . | 56% | 5.3
O=C1CCCC2=C1C(c1ccccc1O)C1=C(CCCC1=O)O2 | . | . | . | . | . | . | / | /
Cc1ccc(C(=O)CSc2nnc(-c3ccco3)n2C)cc1 | . | . | . | -5.39 | . | . | 68.6% | .
O=C(Nc1ccc(S(=O)(=O)NC2=NCCCCC2)cc1)c1ccccc1Cl | . | . | . | . | . | . | / | /
Cc1nnc(SCC(=O)NC2CCCC2)n1-c1ccccc1 | / | / | / | / | / | . | / | /
COc1ccc(CNC(=O)[C@H](C)NC(=O)N2CCn3c2nc2ccccc23)cc1 | . | . | . | -5.97 | . | . | 46.5% | .
O=C(NCc1cccnc1)c1ccc(COc2ccccc2Cl)o1 | . | . | . | -5.4 | . | . | 58% | .
Cc1cc(C)c(S(=O)(=O)Nc2nnc(C3CCCCC3)s2)c(C)c1 | . | . | . | . | . | . | / | /
Cc1ccc(C(=O)OC(C)C(=O)NC2CCCCC2C)cc1S(=O)(=O)N1CCCCC1 (stereo not drawn) | . | . | . | -7.86 | . | . | . | .
CC(C)(C)C(=O)NC(=S)Nc1cc(C(F)(F)F)ccc1N1CCOCC1 | . | . | . | -5.03 | . | . | . | .
Cc1nnc(NC(=O)CSc2ccc(-c3ccco3)nn2)s1 | . | . | . | . | . | . | / | /

Compound activity (PubChem)
